Drawing on ChEMBL document CHEMBL1961873, “Compounds: GSK PKIS; Assays: Nanosyn kinase panel” (2012), this text covers inhibition for 10 molecules.

Test [1] deals with MAP/microtubule affinity-regulating kinase 3 (Homo sapiens) (UniProt P27448). The note with it: at 1 µM.
The target of test [2] is T1, MAP/microtubule affinity-regulating kinase 4 (Homo sapiens) (UniProt Q96L34).
T1 sequence (whole entry): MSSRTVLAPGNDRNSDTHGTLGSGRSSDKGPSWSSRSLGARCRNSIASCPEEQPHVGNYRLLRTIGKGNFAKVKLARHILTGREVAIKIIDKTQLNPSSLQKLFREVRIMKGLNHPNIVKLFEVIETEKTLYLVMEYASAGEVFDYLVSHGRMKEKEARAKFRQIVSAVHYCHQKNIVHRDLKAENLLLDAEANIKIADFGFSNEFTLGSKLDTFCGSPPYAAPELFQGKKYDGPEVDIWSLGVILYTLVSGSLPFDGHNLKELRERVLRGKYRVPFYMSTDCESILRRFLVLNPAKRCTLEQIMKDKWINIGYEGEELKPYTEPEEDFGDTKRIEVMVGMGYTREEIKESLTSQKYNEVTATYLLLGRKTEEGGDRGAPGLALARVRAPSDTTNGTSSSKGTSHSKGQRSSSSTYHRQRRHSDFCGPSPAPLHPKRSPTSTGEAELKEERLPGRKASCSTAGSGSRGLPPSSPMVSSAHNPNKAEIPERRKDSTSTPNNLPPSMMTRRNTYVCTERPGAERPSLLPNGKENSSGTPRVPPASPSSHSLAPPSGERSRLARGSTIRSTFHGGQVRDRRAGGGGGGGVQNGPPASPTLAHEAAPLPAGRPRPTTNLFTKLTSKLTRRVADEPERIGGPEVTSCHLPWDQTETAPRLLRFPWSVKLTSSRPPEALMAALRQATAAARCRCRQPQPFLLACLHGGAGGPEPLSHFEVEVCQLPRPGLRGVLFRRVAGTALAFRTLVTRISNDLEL
Particulars: at 0.1 µM.

The target of test [3] is T1, MAP/microtubule affinity-regulating kinase 4 (Homo sapiens). The note with it: at 1 µM.
Test [4] concerns the target Maternal embryonic leucine zipper kinase (Homo sapiens) (UniProt Q14680). Particulars: at 0.1 µM.
For test [5] the target is unchanged. The note with it: at 1 µM.
Test [6] has as its target MAP kinase-interacting serine/threonine-protein kinase 1 (Homo sapiens) (UniProt Q9BUB5). Particulars: at 0.1 µM.
Test [7] has the same target. Particulars: at 1 µM.
The target in test [8] is MAP kinase-interacting serine/threonine-protein kinase 2 (Homo sapiens) (UniProt Q9HBH9). Particulars: at 0.1 µM.
The target is the same in test [9]. Particulars: at 1 µM.
Test [10] addresses Serine/threonine-protein kinase MARK2 (Homo sapiens) (UniProt Q7KZI7). Particulars: at 0.1 µM.
The target is the same in test [11]. The note with it: at 1 µM.
Test [12] concerns the target PAS domain-containing serine/threonine-protein kinase (Homo sapiens) (UniProt Q96RG2). The note with it: at 0.1 µM.
For test [13] the target is unchanged. Particulars: at 1 µM.
Test [14] has as its target Phosphorylase b kinase gamma catalytic chain, skeletal muscle/heart isoform (Homo sapiens) (UniProt Q16816). Particulars: at 0.1 µM.
The target is the same in test [15]. Particulars: at 1 µM.
The target of test [16] is T2, Phosphorylase b kinase gamma catalytic chain, liver/testis isoform (Homo sapiens) (UniProt P15735).
T2 sequence (whole entry): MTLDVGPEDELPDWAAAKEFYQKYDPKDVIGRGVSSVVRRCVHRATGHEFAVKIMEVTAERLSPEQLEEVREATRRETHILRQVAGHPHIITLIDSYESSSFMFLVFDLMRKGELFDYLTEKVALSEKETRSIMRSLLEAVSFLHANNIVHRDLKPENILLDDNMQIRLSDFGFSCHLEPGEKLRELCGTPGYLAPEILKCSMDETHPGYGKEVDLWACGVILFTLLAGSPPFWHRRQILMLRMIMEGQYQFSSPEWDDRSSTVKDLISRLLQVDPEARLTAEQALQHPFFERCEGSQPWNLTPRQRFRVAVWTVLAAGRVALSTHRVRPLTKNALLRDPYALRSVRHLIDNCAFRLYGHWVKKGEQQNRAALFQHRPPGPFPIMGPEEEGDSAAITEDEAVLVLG
The note with it: at 0.1 µM.

In test [17] the target is T2, Phosphorylase b kinase gamma catalytic chain, liver/testis isoform (Homo sapiens). The note with it: at 1 µM.
Test [18] addresses Serine/threonine-protein kinase pim-1 (Homo sapiens) (UniProt P11309). The note with it: at 0.1 µM.
The target is the same in test [19]. Particulars: at 1 µM.
Test [20] deals with Serine/threonine-protein kinase pim-2 (Homo sapiens) (UniProt Q9P1W9). Particulars: at 0.1 µM.
Serine/threonine-protein kinase pim-2 (Homo sapiens), sequence (Q9P1W9 whole entry, looked up): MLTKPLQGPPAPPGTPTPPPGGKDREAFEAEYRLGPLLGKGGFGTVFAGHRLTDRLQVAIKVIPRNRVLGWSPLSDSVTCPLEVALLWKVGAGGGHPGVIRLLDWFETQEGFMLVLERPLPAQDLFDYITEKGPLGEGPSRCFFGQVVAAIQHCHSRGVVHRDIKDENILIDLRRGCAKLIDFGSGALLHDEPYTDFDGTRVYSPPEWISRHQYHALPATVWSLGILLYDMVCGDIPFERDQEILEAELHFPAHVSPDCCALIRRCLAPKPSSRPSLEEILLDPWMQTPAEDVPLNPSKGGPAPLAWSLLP

MAP kinase-interacting serine/threonine-protein kinase 2 (Homo sapiens), sequence (Q9HBH9 whole entry, looked up): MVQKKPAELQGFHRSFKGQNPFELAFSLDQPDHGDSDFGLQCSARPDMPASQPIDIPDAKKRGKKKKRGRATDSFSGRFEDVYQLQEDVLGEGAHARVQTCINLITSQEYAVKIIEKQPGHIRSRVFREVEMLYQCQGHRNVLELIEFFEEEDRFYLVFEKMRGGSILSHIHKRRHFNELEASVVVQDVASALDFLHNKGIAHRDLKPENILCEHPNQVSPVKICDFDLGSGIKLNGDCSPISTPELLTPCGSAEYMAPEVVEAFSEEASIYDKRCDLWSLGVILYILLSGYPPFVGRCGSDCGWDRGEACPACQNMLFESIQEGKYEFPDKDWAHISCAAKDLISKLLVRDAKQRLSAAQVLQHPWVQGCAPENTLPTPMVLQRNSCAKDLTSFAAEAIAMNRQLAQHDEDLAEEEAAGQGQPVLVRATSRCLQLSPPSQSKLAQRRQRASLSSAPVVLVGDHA
Serine/threonine-protein kinase MARK2 (Homo sapiens), sequence (Q7KZI7 whole entry): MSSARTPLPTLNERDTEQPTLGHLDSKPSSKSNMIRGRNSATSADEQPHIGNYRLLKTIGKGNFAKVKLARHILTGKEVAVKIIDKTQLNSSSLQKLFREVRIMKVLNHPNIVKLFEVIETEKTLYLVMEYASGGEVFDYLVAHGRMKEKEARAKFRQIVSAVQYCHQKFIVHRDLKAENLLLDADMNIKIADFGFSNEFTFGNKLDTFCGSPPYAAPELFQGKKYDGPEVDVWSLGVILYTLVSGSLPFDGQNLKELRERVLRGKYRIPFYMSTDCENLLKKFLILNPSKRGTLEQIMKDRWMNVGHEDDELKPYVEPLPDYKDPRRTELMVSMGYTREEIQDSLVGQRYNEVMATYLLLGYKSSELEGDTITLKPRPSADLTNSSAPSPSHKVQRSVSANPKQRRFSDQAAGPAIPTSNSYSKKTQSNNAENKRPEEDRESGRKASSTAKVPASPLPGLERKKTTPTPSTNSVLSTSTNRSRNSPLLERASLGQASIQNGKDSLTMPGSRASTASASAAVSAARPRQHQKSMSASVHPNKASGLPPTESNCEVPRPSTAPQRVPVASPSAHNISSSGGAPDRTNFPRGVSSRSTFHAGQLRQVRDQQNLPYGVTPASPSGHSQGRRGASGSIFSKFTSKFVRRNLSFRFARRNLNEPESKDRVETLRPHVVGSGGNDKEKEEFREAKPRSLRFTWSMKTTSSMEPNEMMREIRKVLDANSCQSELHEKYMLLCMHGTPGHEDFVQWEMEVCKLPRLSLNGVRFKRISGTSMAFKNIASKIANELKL
Maternal embryonic leucine zipper kinase (Homo sapiens), sequence (Q14680 whole entry, looked up): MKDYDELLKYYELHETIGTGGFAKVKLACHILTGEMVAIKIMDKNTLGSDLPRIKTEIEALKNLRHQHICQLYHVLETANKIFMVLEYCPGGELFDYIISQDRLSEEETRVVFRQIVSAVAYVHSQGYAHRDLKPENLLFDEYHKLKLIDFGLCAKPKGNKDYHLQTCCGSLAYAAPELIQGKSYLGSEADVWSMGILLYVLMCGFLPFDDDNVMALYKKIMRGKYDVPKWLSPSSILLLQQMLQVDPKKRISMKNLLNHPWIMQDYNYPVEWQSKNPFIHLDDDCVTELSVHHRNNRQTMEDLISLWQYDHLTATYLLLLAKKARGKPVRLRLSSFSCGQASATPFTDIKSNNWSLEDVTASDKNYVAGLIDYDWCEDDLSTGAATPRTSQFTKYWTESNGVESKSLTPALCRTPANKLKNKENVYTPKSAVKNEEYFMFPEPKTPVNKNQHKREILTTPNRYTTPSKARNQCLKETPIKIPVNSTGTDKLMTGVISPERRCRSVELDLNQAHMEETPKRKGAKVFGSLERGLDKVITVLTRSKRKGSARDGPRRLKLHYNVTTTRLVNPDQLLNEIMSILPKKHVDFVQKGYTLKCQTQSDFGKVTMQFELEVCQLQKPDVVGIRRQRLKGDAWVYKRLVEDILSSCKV
Serine/threonine-protein kinase pim-1 (Homo sapiens), sequence (P11309 whole entry, looked up): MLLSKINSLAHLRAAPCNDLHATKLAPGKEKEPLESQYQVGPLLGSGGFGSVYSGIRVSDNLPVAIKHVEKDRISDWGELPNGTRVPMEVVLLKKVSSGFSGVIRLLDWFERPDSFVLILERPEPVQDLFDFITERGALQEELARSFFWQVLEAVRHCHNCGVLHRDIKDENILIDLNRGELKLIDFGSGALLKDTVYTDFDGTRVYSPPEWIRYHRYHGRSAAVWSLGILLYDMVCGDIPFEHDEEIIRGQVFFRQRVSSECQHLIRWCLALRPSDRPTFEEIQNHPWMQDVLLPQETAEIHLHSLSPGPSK
PAS domain-containing serine/threonine-protein kinase (Homo sapiens), sequence (Q96RG2 whole entry, the tested form may be a part): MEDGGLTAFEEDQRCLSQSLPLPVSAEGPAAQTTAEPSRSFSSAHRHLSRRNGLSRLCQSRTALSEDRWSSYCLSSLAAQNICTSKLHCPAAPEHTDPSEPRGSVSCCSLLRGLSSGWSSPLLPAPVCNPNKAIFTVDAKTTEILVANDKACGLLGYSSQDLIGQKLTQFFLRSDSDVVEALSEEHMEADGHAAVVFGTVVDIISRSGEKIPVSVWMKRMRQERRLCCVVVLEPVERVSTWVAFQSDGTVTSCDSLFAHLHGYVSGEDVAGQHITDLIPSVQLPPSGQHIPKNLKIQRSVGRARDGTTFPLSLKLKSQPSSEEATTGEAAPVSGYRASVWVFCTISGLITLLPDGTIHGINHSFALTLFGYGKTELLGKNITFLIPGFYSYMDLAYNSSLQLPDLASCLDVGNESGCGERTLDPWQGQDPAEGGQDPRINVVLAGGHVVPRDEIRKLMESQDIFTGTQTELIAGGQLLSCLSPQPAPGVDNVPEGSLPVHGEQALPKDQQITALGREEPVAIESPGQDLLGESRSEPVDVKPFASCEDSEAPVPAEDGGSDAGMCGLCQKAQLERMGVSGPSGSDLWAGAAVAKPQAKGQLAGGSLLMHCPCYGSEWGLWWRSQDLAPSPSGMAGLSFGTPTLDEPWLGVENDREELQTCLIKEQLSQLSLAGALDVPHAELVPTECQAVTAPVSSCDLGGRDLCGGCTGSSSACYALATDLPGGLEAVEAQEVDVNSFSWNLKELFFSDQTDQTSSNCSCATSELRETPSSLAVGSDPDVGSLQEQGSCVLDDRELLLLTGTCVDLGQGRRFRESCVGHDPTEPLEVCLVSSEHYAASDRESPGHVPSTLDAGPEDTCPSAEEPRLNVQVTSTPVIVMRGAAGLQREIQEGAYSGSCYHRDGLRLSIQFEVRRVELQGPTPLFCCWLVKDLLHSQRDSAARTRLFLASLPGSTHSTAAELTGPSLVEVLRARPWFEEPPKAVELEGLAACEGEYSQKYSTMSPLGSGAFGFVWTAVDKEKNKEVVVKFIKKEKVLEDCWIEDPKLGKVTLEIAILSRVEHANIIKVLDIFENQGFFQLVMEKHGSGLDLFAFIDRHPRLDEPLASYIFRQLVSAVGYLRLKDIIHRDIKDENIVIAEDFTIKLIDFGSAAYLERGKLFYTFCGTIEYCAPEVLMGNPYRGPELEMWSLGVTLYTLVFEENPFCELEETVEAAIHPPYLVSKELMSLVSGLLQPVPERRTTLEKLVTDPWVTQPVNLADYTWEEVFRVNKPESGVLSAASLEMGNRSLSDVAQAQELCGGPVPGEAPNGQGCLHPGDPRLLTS
Phosphorylase b kinase gamma catalytic chain, skeletal muscle/heart isoform (Homo sapiens), sequence (Q16816 whole entry, looked up, canonical isoform): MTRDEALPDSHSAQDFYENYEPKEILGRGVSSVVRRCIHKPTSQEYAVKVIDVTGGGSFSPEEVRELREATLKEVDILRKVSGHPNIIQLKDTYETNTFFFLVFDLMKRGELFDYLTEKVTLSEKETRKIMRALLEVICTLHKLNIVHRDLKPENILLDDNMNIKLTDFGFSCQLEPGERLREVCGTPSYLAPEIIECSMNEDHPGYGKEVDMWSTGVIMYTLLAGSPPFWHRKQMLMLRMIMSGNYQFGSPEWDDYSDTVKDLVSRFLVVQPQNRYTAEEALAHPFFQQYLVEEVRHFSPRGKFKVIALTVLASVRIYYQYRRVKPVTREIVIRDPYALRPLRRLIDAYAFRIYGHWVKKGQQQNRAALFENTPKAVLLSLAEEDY
MAP/microtubule affinity-regulating kinase 3 (Homo sapiens), sequence (P27448 whole entry, looked up): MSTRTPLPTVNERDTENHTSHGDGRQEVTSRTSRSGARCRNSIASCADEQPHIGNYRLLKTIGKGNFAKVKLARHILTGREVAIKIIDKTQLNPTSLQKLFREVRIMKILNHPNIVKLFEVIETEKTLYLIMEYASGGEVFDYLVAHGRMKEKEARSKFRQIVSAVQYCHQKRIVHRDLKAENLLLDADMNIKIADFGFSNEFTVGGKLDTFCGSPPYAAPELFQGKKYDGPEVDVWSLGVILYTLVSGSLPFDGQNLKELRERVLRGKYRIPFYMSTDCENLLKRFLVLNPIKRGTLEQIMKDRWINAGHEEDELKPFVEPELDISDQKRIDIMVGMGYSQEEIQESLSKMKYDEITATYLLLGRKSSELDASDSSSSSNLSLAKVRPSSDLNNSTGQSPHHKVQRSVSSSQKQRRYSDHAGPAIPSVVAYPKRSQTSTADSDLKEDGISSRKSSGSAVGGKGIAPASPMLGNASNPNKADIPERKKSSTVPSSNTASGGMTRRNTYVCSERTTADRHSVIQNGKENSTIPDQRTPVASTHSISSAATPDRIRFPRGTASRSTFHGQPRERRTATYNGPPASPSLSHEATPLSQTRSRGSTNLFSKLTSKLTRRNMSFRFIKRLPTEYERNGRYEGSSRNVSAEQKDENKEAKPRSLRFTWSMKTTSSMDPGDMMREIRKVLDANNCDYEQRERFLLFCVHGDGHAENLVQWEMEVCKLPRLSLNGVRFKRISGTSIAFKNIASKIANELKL

As to `CCN1CCC(CC(=O)Nc2n[nH]c3nc(-c4cccs4)c(Br)cc23)CC1`, the inhibition – broadly, the relative decrease from the control value, in per cent – in [1] was -0.75%; in test [2], 0.08%; in test [3], 0.81%; in [4], -1.63%; in test [5], 0.98%; in test [6] it was 42%. Besides, the inhibition in test [7] was 76.6%; in test [8], 2.95%; in [9], 28.2%; in test [10], 0.07%; in test [11], 0.15%; in test [12] it was -0.58%. Moreover, the inhibition was -1.17% in [13]; 2.37% in [14]; 5.36% in [15]; -4.86% in test [16]; -3.7% in test [17]; 0.1% in [18]. In addition, the results for the inhibition in [19] and in [20] were 3.88% and 0.19%, respectively.
On to `Cc1ccc(NC(=O)c2ccnc(N3CCCC3)c2)cc1-c1ccc(C(=O)NCC2CC2)cc1`, for which the inhibition in [1] was 0.65%; in test [2] it was 4.16%; in test [3], 5.97%; in test [4] it was 4.85%; in [5], 7.99%; in [6], 1.78%. Further, the inhibition was 6.57% in [7]; -0.01% in [8]; 1.11% in test [9]; 0.13% in [10]; 6.34% in [11]; -0.05% in test [12]. Also, the inhibition is -1.71% in [13]; 6.43% in test [14]; 11% in test [15]; 5.9% in [16]; 5.73% in [17]; 0.89% in [18]. Also, the inhibition in test [19] is 1.92%; in test [20], -2.62%.
As for `Cc1cccc(-c2n[nH]cc2-c2ccc3ncccc3n2)n1`, the inhibition was 0.24% in [1]; -0.19% in test [2]; -0.68% in [3]; 1.01% in test [4]; 4.06% in test [5]; 0.44% in [6]. Besides, the inhibition in [7] was 2.25%; in [8], 0.2%; in [9], 3.14%; in [10], -0.96%; in test [11] it was -0.03%; in test [12] it was -0.24%. The inhibition is 1.18% in test [13]; 1.19% in test [14]; 2.02% in test [15]; -0.65% in test [16]; -0.32% in [17]; -0.24% in test [18]. In addition, the inhibition in test [19] is 0.02%; in test [20], 0.22%.
On to `CS(=O)(=O)Nc1ccc(N/C=C2\C(=O)Nc3ccccc32)cc1`, for which the inhibition in test [1] is 16.1%; in test [2] it was 3.29%; in test [3], 18.9%; in [4] it was -1.64%; in test [5] it was 20.9%; in test [6], -0.49%. The inhibition in [7] was -0.33%; in test [8] it was 0.01%; in test [9] it was 5.59%; in [10], 2.67%; in test [11] it was 15.6%; in [12] it was 0.59%. The inhibition is 0.59% in [13]; 4.32% in [14]; 31.5% in [15]; -3.81% in test [16]; 5.2% in test [17]; 0.18% in [18]. For the same molecule, the inhibition in test [19] is 0.04%; in [20], -0.01%.
For `CN1CCC(C(=O)Nc2n[nH]c3nnc(-c4ccccc4)cc23)CC1`, the inhibition in test [1] is 4.62%; in [2], 2.21%; in test [3], 3.02%; in test [4], 3.21%; in [5] it was 5.92%; in test [6], 6.32%. Further, the inhibition in [7] was determined as 13.6%; in test [8], 2.9%; in test [9], 8.1%; in test [10] it was 1.18%; in test [11], 0.72%; in [12], 0.17%. The inhibition in test [13] was 0.71%; in test [14] it was 5.33%; in test [15], 11.3%; in test [16], 6.18%; in test [17] it was 9.48%; in [18], 1.63%. Moreover, the inhibition was 3.41% in [19] and 0.6% in test [20].
As to `COc1cc(C=NNc2ncnc3c2cnn3-c2ccccc2)ccc1O`, the inhibition in [1] stood at 18.2%; in [2], 1.61%; in test [3] it was 11.3%; in test [4], 6.74%; in test [5], 43.8%; in test [6], 12.1%. For the same molecule, the inhibition in test [7] is 49.9%; in [8], 13.7%; in test [9], 52%; in test [10], -0.32%; in test [11] it was 6.47%; in test [12], 0.58%. In addition, the inhibition was -3.11% in test [13]; 2.48% in test [14]; 11.3% in test [15]; 3.34% in test [16]; 2% in [17]; 1.39% in test [18]. Besides, the figures for the inhibition in [19] and in test [20] were 1.57% and -0.02%, respectively.
As for `NC(=O)c1ccc(-c2nc(-c3ccccn3)c(-c3ccc4c(c3)OCO4)[nH]2)cc1`, the inhibition in [1] was 11%; in [2], 1.03%; in test [3] it was 0.93%; in [4], 2.76%; in [5] it was 2.1%; in test [6], 1.26%. Further, the inhibition in test [7] is 5.1%; in test [8] it was 1.27%; in test [9] it was 3.13%; in test [10], -0.01%; in test [11] it was -0.45%; in test [12], 0.34%. Moreover, the inhibition in test [13] is 1.31%; in test [14] it was 2.92%; in test [15], 4.79%; in test [16], 3.32%; in test [17], 3.73%; in test [18], -0.68%. The inhibition in test [19] came out at 0.92%; in test [20], 0.03%.
As to `CCn1c(-c2nonc2N)nc2cncc(C(=O)N3CCNCC3)c21`, the inhibition was determined as 7.99% in test [1]; 2.3% in test [2]; 1.48% in [3]; 6.1% in test [4]; 9.51% in test [5]; 2.42% in [6]. In addition, the inhibition was 2.99% in test [7]; 1.78% in [8]; 0.78% in [9]; 2.18% in test [10]; 2.03% in [11]; -1.71% in [12]. In addition, the inhibition is -0.89% in [13]; 3.09% in test [14]; 4.51% in [15]; 8.34% in [16]; 7.28% in test [17]; 0.31% in [18]. The inhibition was 2.05% in test [19] and -0.98% in test [20].
`CC1=C(C(=O)Nc2ccc3[nH]ncc3c2)C(c2ccc3ccccc3c2)CC(=O)N1` (stereo not given): the inhibition in [1] stood at 4.13%; in test [2] it was 0.19%; in test [3], 1.73%; in [4], 3.7%; in test [5], 6.22%; in test [6], 3.03%. The inhibition was 5.77% in test [7]; 1.21% in test [8]; 3.81% in [9]; -0.71% in [10]; 0.34% in test [11]; -0.4% in test [12]. The inhibition in [13] was -1.53%; in [14], 2.21%; in [15], 1.29%; in test [16], 2.37%; in test [17], 1.22%; in test [18], 0.24%. Moreover, the inhibition in test [19] was -0.93%; in test [20], 0.51%.
`CCn1c(-c2nonc2N)nc2ccncc21`: the inhibition in test [1] was 1.4%; in [2], 1.33%; in test [3], 2.78%; in test [4], -0.81%; in test [5], 2.39%; in [6], 1.17%. The inhibition in test [7] is 3.2%; in test [8] it was 0.41%; in [9], 3.51%; in test [10] it was -1.74%; in [11], 1.6%; in test [12], 0.79%. Also, the inhibition in test [13] was 0.01%; in test [14], 1.54%; in test [15] it was 2.74%; in [16], 2.66%; in test [17], -0.15%; in test [18] it was -0.28%. Also, the figures for the inhibition in test [19] and in test [20] were -0.66% and 0.35%, respectively.
